In PubChem BioAssay (NCI):
Compounds without any hit were thinned out: in the full panel of roughly 79,000, 15% have a hit. Unmarked numbers belong to inactive results. The source made the active and inactive calls. Cut-off read from the data, not from the text of the source: active = growth inhibition above about 70%; inactive = the rest.

assay: NCI Yeast Anticancer Drug Screen. Data for the mec2-1 strain (AID 157); details: S. cerevisiae mec2-1 strain, at 50.0 µM (retest, dose inferred, filed as 5.0), active compounds read high
Method in brief: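 Cells of the genetically defined mec2-1 yeast strain are incubated with test compound. Inhibition of growth is calculated against vehicle-treated controls.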

Structure (SMILES) | growth inhibition
O=C(/C=C/c1cccc(Cl)c1)c1ccccc1 | 99% (active)
COc1cccc(N2C(=O)C3CC(CC(C)(C)C)c4c([nH]c5ccccc45)C3C2=O)c1 (stereo not given) | 22%
O=C1c2ccccc2NC(=O)C2C1C(c1ccccc1)CC2(O)c1ccccc1 (stereo not given) | 88% (active)
CCOC(=O)C1SC(=Nc2ccc(Cl)cc2)N=C1C (stereo not given) | 37%
COC(=O)c1nc(=S)[nH]c(C(=O)OC)c1C(=O)c1ccccn1 | 84% (active)
Cn1c2c(c3ccccc31)CCN1C[C@@H]3CCCC[C@H]3C[C@@H]21 | 2%
CCCCCCCCCCCC1=NCCN1CCNCCCC | 90% (active)
CN=C(N)N/N=C(\C)c1ccc2c(c1)Cc1cc(/C(C)=N/NC(N)=NC)ccc1-2 | 96% (active)
O=C(Nc1ccccc1)OCCc1ccc(Br)cc1 | -31%
CN(C)CC/C(=N\Nc1ccc(Cl)cc1)c1ccccc1 | 99% (active)
O=C1Nc2ccccc2/C1=N\N=c1/scc(-c2ccccc2)n1-c1ccccc1 | 74% (active)
CC(C)(C)C(=O)CC(=O)C(F)(F)C(F)(F)C(F)(F)F.CC(C)(C)C(=O)CC(=O)C(F)(F)C(F)(F)C(F)(F)F.CC(C)(C)C(=O)CC(=O)C(F)(F)C(F)(F)C(F)(F)F.[Fe] | 88% (active)
COc1cc(N=Nc2cccc(S(N)(=O)=O)c2)c2ccccc2c1N | 99% (active)
O=C(/C=C/C(=O)OCCCl)OCCCl | 85% (active)
CCc1ccccc1NC(=O)C1=C(C)NC(C)=C(C(=O)Nc2c(CC)cccc2CC)C1c1ccc2c(c1)OCO2 (stereo not given) | 22%
Oc1c(Cl)cc(Cl)c2cccnc12 | 98% (active)
COc1ccc2c(c1)[n+]([O-])c(-c1ccccc1)c(N)[n+]2[O-] | 99% (active)
O=c1cccccc1[O-].O=c1cccccc1[O-].O=c1cccccc1[O-].[Sm+3] | 19%
CCCCCCCCCCCCCCCCNc1ccn(C2CC(OP(=O)(O)OCC3OC(n4cc(CC)c(=O)[nH]c4=O)CC3O)C(CO)O2)c(=O)n1 (stereo not given) | 97% (active)
Nc1ccccc1OCC(O)CN1CCN(Cc2ccccc2)CC1 (stereo not given) | 15%

Structure (SMILES) | growth inhibition
O=S(=O)(O)c1ccc(O)c2cc(Nc3ccccc3)ccc12 | -29%
CCOC(=O)/C(=C\c1ccc(-c2ccccc2)cc1)C(C)=O | 95% (active)
O=C(C(Oc1ccc(Cl)cc1)Oc1ccc(Cl)cc1)N(O)c1ccccc1OCc1ccccc1 | 39%
CN(C)CC1CCC/C(=C\c2ccc(Cl)cc2)C1=O (stereo not given) | 99% (active)
COc1ccc(/C=N/Nc2ccccc2)cc1 | 85% (active)
O=C1c2ccccc2-c2ccccc2C(=O)C1(Br)Br | -5%
CC(=O)Nc1ccc(C(=O)n2[nH]c(C)c(/C=C3\C(=O)C=Cc4ccccc43)c2=O)cc1 | 100% (active)
CC1OC2CC(=O)OC2C2=C1C(=O)c1c(O)cccc1C2=O (stereo not given) | 99% (active)
CCOC(=O)C(CCSC)C(=O)OCC | 2%
C[CH2][Sn]([CH2]C)([O]C(=O)c1cccc(OC)c1)[O][Sn]([CH2]C)([CH2]C)[O]C(=O)c1cccc(OC)c1 | 79% (active)
O=C(Nc1ccccc1)Oc1c(Cl)c(Cl)c(Cl)c(Cl)c1Cl | 99% (active)
CCN(CC)CCNc1ccc2nnn3c4ccc([N+](=O)[O-])cc4c(=O)c1c23 | 12%
CCCCCCN(CCCCCC)CCC(=O)c1ccc2cc(Br)c3ccccc3c2c1 | 95% (active)
COC(=O)/C=C1/Nc2ccc(Cl)cc2C(=O)NC1=O | 45%
CN(C)COC(=S)SCN(C)C | 99% (active)
Clc1ccc(-c2noc(CN3CCCCC3)n2)cc1 | 24%
CCCCCCCCCCCCCC(=O)OCC(O)CO (stereo not given) | 28%
CCC[CH2][Sn]([CH2]CCC)([O]C(=O)c1cccc(F)c1)[O]C(=O)c1cccc(F)c1 | -2%
CCCCCCCCCCCCCCCCC1CCc2ccccc21 (stereo not given) | -6%
CCOC(=O)NCCCc1ccc2oc3ccccc3c2c1 | 98% (active)

same assay, conditions: S. cerevisiae mec2-1 strain, at 50.0 µM, active compounds read high

Structure (SMILES) | growth inhibition
O=C(/C=C/c1cccc(Cl)c1)c1ccccc1 | 95.5% (active)
COc1cccc(N2C(=O)C3CC(CC(C)(C)C)c4c([nH]c5ccccc45)C3C2=O)c1 (stereo not given) | 27.6%
O=C1c2ccccc2NC(=O)C2C1C(c1ccccc1)CC2(O)c1ccccc1 (stereo not given) | 73.8% (active)
CCOC(=O)C1SC(=Nc2ccc(Cl)cc2)N=C1C (stereo not given) | 91.7% (active)
COC(=O)c1nc(=S)[nH]c(C(=O)OC)c1C(=O)c1ccccn1 | 75% (active)
Cn1c2c(c3ccccc31)CCN1C[C@@H]3CCCC[C@H]3C[C@@H]21 | 8.8%
CCCCCCCCCCCC1=NCCN1CCNCCCC | 98.7% (active)
CN=C(N)N/N=C(\C)c1ccc2c(c1)Cc1cc(/C(C)=N/NC(N)=NC)ccc1-2 | 75.9% (active)
O=C(Nc1ccccc1)OCCc1ccc(Br)cc1 | 23.7%
CN(C)CC/C(=N\Nc1ccc(Cl)cc1)c1ccccc1 | 98.8% (active)
O=C1Nc2ccccc2/C1=N\N=c1/scc(-c2ccccc2)n1-c1ccccc1 | 74.5% (active)
CC(C)(C)C(=O)CC(=O)C(F)(F)C(F)(F)C(F)(F)F.CC(C)(C)C(=O)CC(=O)C(F)(F)C(F)(F)C(F)(F)F.CC(C)(C)C(=O)CC(=O)C(F)(F)C(F)(F)C(F)(F)F.[Fe] | 9.3%
COc1cc(N=Nc2cccc(S(N)(=O)=O)c2)c2ccccc2c1N | 97.7% (active)
O=C(/C=C/C(=O)OCCCl)OCCCl | 82.2% (active)
CCc1ccccc1NC(=O)C1=C(C)NC(C)=C(C(=O)Nc2c(CC)cccc2CC)C1c1ccc2c(c1)OCO2 (stereo not given) | 88.7% (active)
Oc1c(Cl)cc(Cl)c2cccnc12 | 99.2% (active)
COc1ccc2c(c1)[n+]([O-])c(-c1ccccc1)c(N)[n+]2[O-] | 99.3% (active)
O=c1cccccc1[O-].O=c1cccccc1[O-].O=c1cccccc1[O-].[Sm+3] | 92.5% (active)
CCCCCCCCCCCCCCCCNc1ccn(C2CC(OP(=O)(O)OCC3OC(n4cc(CC)c(=O)[nH]c4=O)CC3O)C(CO)O2)c(=O)n1 (stereo not given) | 12.8%
Nc1ccccc1OCC(O)CN1CCN(Cc2ccccc2)CC1 (stereo not given) | 41%

Structure (SMILES) | growth inhibition
O=S(=O)(O)c1ccc(O)c2cc(Nc3ccccc3)ccc12 | 20.9%
CCOC(=O)/C(=C\c1ccc(-c2ccccc2)cc1)C(C)=O | 73.5% (active)
O=C(C(Oc1ccc(Cl)cc1)Oc1ccc(Cl)cc1)N(O)c1ccccc1OCc1ccccc1 | 63%
CN(C)CC1CCC/C(=C\c2ccc(Cl)cc2)C1=O (stereo not given) | 86.8% (active)
COc1ccc(/C=N/Nc2ccccc2)cc1 | 99% (active)
O=C1c2ccccc2-c2ccccc2C(=O)C1(Br)Br | 91.1% (active)
CC(=O)Nc1ccc(C(=O)n2[nH]c(C)c(/C=C3\C(=O)C=Cc4ccccc43)c2=O)cc1 | 99.5% (active)
CC1OC2CC(=O)OC2C2=C1C(=O)c1c(O)cccc1C2=O (stereo not given) | 93% (active)
CCOC(=O)C(CCSC)C(=O)OCC | 12.8%
C[CH2][Sn]([CH2]C)([O]C(=O)c1cccc(OC)c1)[O][Sn]([CH2]C)([CH2]C)[O]C(=O)c1cccc(OC)c1 | 39.2%
O=C(Nc1ccccc1)Oc1c(Cl)c(Cl)c(Cl)c(Cl)c1Cl | 45.8%
CCN(CC)CCNc1ccc2nnn3c4ccc([N+](=O)[O-])cc4c(=O)c1c23 | 26%
CCCCCCN(CCCCCC)CCC(=O)c1ccc2cc(Br)c3ccccc3c2c1 | 98.6% (active)
COC(=O)/C=C1/Nc2ccc(Cl)cc2C(=O)NC1=O | 27.2%
CN(C)COC(=S)SCN(C)C | 54.1%
Clc1ccc(-c2noc(CN3CCCCC3)n2)cc1 | 15.2%
CCCCCCCCCCCCCC(=O)OCC(O)CO (stereo not given) | 6.1%
CCC[CH2][Sn]([CH2]CCC)([O]C(=O)c1cccc(F)c1)[O]C(=O)c1cccc(F)c1 | 33.5%
CCCCCCCCCCCCCCCCC1CCc2ccccc21 (stereo not given) | 64.3%
CCOC(=O)NCCCc1ccc2oc3ccccc3c2c1 | 19.6%
